Source: PubChem BioAssay (NCATS)
Several values for one entry are separate records, joined by “and”; a condition that tells them apart may be missing. Equal values may be shown once. Results filed as inconclusive are left out. The source holds several records for some structures; these can differ, active in one and inactive in another. Unmarked numbers belong to inactive results. Activity calls are given as the source filed them. Calls follow the shape of the dose curve; as a rule, active = well fitted inhibition curve with a large enough effect; inconclusive = small, poorly fitted or top-dose-only effect; inactive = flat fitted curve, though single readings scatter.
% is scaled to controls: 0 for no effect and ±100 for the full control effect; potency is read from the fitted curve at half-maximal effect.

What follows are compounds tested on HEK293 (assay: Cytotoxic Profiling of Annotated Libraries Using Quantitative High-Throughput Screening (AID 1296008; also: nearly all actives have a fitted effect of over 60% in size)). Conditions: Five cell lines viability, CellTiter-Glo ATP luminescence, 48-72 h; max response: stronger effect = lower value.
Source text: Cell-based phenotypic screening is a commonly used approach to discover biological pathways, novel drug targets, chemical probes and high-quality hit-to-lead molecules. Many hits identified from high-throughput screening campaign are ruled out through a series of follow-up potency, selectivity/specificity, and cytotoxicity assays. Prioritization of molecules with little or no cytotoxicity for a more in-depth downstream evaluation influence the future direction of projects, so cytotoxicity profiling of the screening libraries at early stage is essential for increasing the likelihood of candidate success. […] For the annotated library, we also examined the primary targets and mechanistic pathways regularly associated with cell death. To our knowledge, this is the first study to use high-throughput screening to profile large libraries for cytotoxicity assessment in both normal and cancer cell lines. In summary, the results generated here constitutes a valuable resource for the scientific community and provides insight on identifying cytotoxic compounds with particular mechanisms of action, and prioritizing compounds with suitable cytotoxicity profile for further evaluation.
A pintool (Kalypsys) was used to transfer 23 nL of compound solution to the 1536-well assay plates. After 48 or 72 hr incubation at 37 degree Celsius, 5% CO2 and 95% humidity, 2.5 uL of CellTiter-Glo (Promega) was dispensed into each well using a dispenser (Aspect Automation, St. Paul, MN) with solenoid valves (Lee Valves, Westbrook CT). Plates were left at room temperature for 10 min before imaging the ATP-coupled luminescence using a ViewLux microplate imager (PerkinElmer, Waltham, MA).
For `CC(C)(C)c1cnc(CSc2cnc(NC(=O)C3CCNCC3)s2)o1`, the Potency was 0.418 µM (active). With `CN(C)Cc1c(C(=O)NCCOc2ccc(C(=O)NO)cc2)oc2ccccc12` the Potency was 1.87 µM (active) and 1.16 µM (active). For `Nc1ncnc2c1c(-c1cccc(OCc3ccccc3)c1)cn2C1CC(CN2CCCC2)C1` (stereo not given), the Potency was 13.2 µM (active) and 5.17 µM (active). With `COc1ccc(CC2SC(=O)NC2=O)cc1C(=O)NCc1ccc(C(F)(F)F)cc1` (stereo not given) the max response was -1.55%. With `CCS(=O)(=O)c1cccc(-c2cc(C(=O)NC3CCN(C)CC3)c(C)c3[nH]c4ncc(C)cc4c23)c1` the Potency was 1.87 µM (active) and 2.02 µM (active). `Nc1nc(NCCNc2ncc(-n3ccnc3)c(-c3ccc(Cl)cc3Cl)n2)ccc1[N+](=O)[O-]` showed a max response of 4.96%. With `O=C(O)CCCc1c[nH]c2ccccc12` the max response was -0.171% and -7.8%. For `Cc1cc(Nc2cc(CN3CCOCC3)c3nc(C)c(Cc4ccc(Cl)cc4F)n3n2)n[nH]1`, the Potency was 11.8 µM (active) and 16.4 µM (active). For `OCc1ccc(-c2ccc(-c3ccc(CO)s3)o2)s1`, the Potency was 0.142 µM (active). With `C1Cc2[nH]nc(-c3nn[nH]n3)c2C1` the max response was 2.99% and the outcome was “inactive”. With `Cc1ccc(NC(=O)C2(c3ccc4c(c3)OC(F)(F)O4)CC2)nc1-c1cccc(C(=O)O)c1` the Potency was 0.0372 µM (active) and the outcome was “inactive”. `c1ccc2c(CCNc3ccc(Nc4ccncc4)cc3)c[nH]c2c1` was tested, and the Potency was 1.05 µM (active) and 2.31 µM (active). In the case of `Cc1[nH]c2ccccc2c1CCNCc1ccc(C=CC(=O)NO)cc1`, the Potency is reported as 0.418 µM (active). For `Cc1c(Cn2c(C)nc3c(C(=O)O)cc(N4CCOCC4)cc32)cccc1C(F)(F)F`, the outcome was “inactive” and the max response was -8.46%. Compound `O=C(NCCS(=O)(=O)c1ccc(C(F)(F)F)cn1)c1ccc(Cl)cc1` has a max response of -5.18%. With `CC1(O)CC(c2nc(-c3ccc4ccc(-c5ccccc5)nc4c3)c3c(N)nccn23)C1` (stereo not given) the Potency was 4.69 µM (active). For `Cn1cc(-c2[nH]c3cc(NC(=O)[C@H](N)C4CCCCC4)cc4c3c2C=NNC4=O)cn1`, the Potency was 3.32 µM (active) and 5.8 µM (active). In the case of `COc1cc(=C2C=c3ccccc3=N2)[nH]c1=Cc1[nH]c(C)cc1C`, the Potency is reported as 8.33 µM (active). In the case of `CN(C)CC(C)(C)CNc1nn2c(-c3ccccc3)nnc2cc1C1CCC1`, the Potency is reported as 4.18 µM (active) and the outcome is reported as “inactive”. With `CCc1cc2c(cc1N1CCC(N3CCOCC3)CC1)C(C)(C)c1[nH]c3cc(C#N)ccc3c1C2=O` the Potency was 3.17 µM (active) and the max response was -78.7%. With `COCCn1c2c([n+](Cc3cnccn3)c1C)C(=O)c1ccccc1C2=O` the Potency was 0.0166 µM (active). For `COc1cc2ncn(-c3cc(OCc4ccccc4C(F)(F)F)c(C(N)=O)s3)c2cc1OC`, the Potency was 0.469 µM (active). For `CCCCCCCCCC(=O)N[C@@H](Cc1c[nH]c2ccccc12)C(=O)N[C@H](CC(N)=O)C(=O)N[C@@H](CC(=O)O)C(=O)N[C@@H]1C(=O)NCC(=O)N[C@@H](CCCN)C(=O)N[C@@H](CC(=O)O)C(=O)N[C@H](C)C(=O)N[C@@H](CC(=O)O)C(=O)NCC(=O)N[C@H](CO)C(=O)N[C@@H]([C@@H](C)CC(=O)O)C(=O)N[C@@H](CC(=O)c2ccccc2N)C(=O)O[C@@H]1C`, the outcome was “inactive” and the max response was 3.78%. With `Cc1nc2cnc3ccc(C#Cc4cccnc4)cc3c2n1-c1ccc(C(C)(C)C#N)cc1` the Potency was 0.0743 µM (active). For `CC1(C)O[C@@H]2C[C@@H]3[C@H]4C[C@@H](F)C5=CC(=O)C=C[C@]5(C)[C@@]4(F)[C@@H](O)C[C@]3(C)[C@]2(C(=O)CO)O1`, the max response was -3.12%. `Cc1c(C)n(Cc2ccc(-c3ccccc3C(=O)O)cc2)c2ccc(C(=O)N[C@@H](C)c3ccc([N+](=O)[O-])cc3)cc12` was tested, and the outcome was “inactive” and the max response was -2.51%. `Cc1ccc(-c2ncn(-c3ccc(Nc4nccc(-c5cccc(N6CCOCC6)c5)n4)cc3)n2)cn1` was tested, and the Potency was 0.332 µM (active). In the case of `O=C(NCCCNc1nc(Nc2cccc(NC(=O)N3CCCC3)c2)ncc1I)c1cccs1`, the Potency is reported as 20.9 µM (active). `COc1ccc(F)c(F)c1C(=O)c1cnc(NC2CCN(S(C)(=O)=O)CC2)nc1N` was tested, and the Potency was 1.05 µM (active). In the case of `NC1(Cc2ccc(Cl)cc2)CCN(c2ncnc3[nH]ccc23)CC1`, the Potency is reported as 1.66 µM (active) and 6.51 µM (active). With `COC(=O)C1=C(C)NC(C)=C(C(=O)OCCN2CCN(C(c3ccccc3)c3ccccc3)CC2)C1c1cccc([N+](=O)[O-])c1` (stereo not given) the Potency was 11.9 µM (active). For `COc1ccc(C(=O)CC2(O)C(=O)Nc3c(Cl)ccc(Cl)c32)cc1` (stereo not given), the Potency was 2.64 µM (active). `O=C(Nc1ncc(-c2cc(C(F)F)nn2-c2c(Cl)cccc2Cl)s1)C1CC1` was tested, and the Potency was 1.05 µM (active).
